# Measured values published in PubChem BioAssay AID2253 (Southern Research Specialized Biocontainment Screening …, 2010).
# Screen size: about 2,200 compounds; about 1,300 (59%) were called active. No rule for the calls is given here. So high a share suggests a set chosen from earlier hits. Only a sample is shown. Results with a measured potency or affinity are listed apart.
# Assay: human monocytic cell viability reduction – S. typhimurium screen hits, cytotoxicity control for Salmonella PhoP regulon inhibitors, dose response (AID 2253)
# Details: THP-1 viability, CellTiter-Glo luminescence, 72 h; series mostly up to 50 µM; viability: at the top concentration
row,Structure (SMILES),viability
1,CCOC(=O)c1ccc(N2CCN(c3ccc(F)cc3)CC2)c(NC(=O)Nc2cccc(OC)c2)c1,94% (inactive)
2,Cc1ccc2occ(/C=N/O)c(=O)c2c1,85% (inactive)
3,O=C(O)C1CCCN1S(=O)(=O)c1ccc2[nH]c(=O)c(=O)[nH]c2c1 (configuration not stated),99.7% (inactive)
4,O=C(CSc1nnc2n(C3CCCCC3)c(=O)c3ccccc3n12)OC1CCCCC1,92.5% (inactive)
5,Cc1ccc(C(=O)NCC(=O)NCC(=O)OCC(=O)c2ccc([N+](=O)[O-])cc2)cc1,90.7% (inactive)
6,Cc1ccc(S(=O)(=O)NC2=NCN(CCOC(=O)c3ccc([N+](=O)[O-])cc3)CN2)cc1,103% (inactive)
7,Nc1ncncc1-c1ccc(Cl)cc1,86.4% (inactive)
8,N#Cc1c(N)nc(SCC(=O)NC2CCCCC2)c(C#N)c1-c1ccc(Cl)cc1,90.8% (inactive)
9,CCn1cc(C(=O)O)c(=O)c2cc(F)c(N3CCN(C(=S)NC(=O)c4cccc(C)c4)CC3)cc21,110% (inactive)
10,CN1/C(=C/C=N/NC(=O)c2ccc([N+](=O)[O-])cc2)C(C)(C)c2ccccc21,97.2% (inactive)
11,COc1cc(C)ccc1OCCCOc1ccccc1Br,92.4% (inactive)
12,O=C(COc1ccc(Br)cc1Cl)NC(=O)NCc1ccccc1,88.9% (inactive)
13,Clc1ccc(OCCn2ccnc2)c(Br)c1,80.3% (inactive)
14,CC(C)Oc1cccc(C(=O)NC(=S)Nc2ccccc2)c1,102% (inactive)
15,Cc1cc(C)c(NC(=S)NC(=O)c2ccc(-c3ccccc3)cc2)c(C)c1,101% (inactive)
16,Cn1cc(-c2nnnn2-c2cccc(C(F)(F)F)c2)c(C(F)(F)F)n1,91.9% (inactive)
17,Nc1cc(=O)[nH]c(=S)n1-c1cccc(C(F)(F)F)c1,92.3% (inactive)
18,Cc1ccc(/C=C/c2nnc(-c3ccc(C)cc3)o2)cc1,89.6% (inactive)
19,O=C(CSc1ncn[nH]1)Nc1cccc2ccccc12,94.5% (inactive)
20,COc1ccc(OC)c(NC(=O)c2ccccc2NS(=O)(=O)c2cccc3cccnc23)c1,86.2% (inactive)
21,COc1ccc(CCN2CC3=C(C2=O)C(c2ccccc2)NC(=O)N3C)cc1OC (configuration not stated),94.7% (inactive)
22,Cc1ccc(C(=O)COC(=O)CNS(=O)(=O)c2ccccc2)cc1[N+](=O)[O-],86.3% [at 12.5 µM] (inactive)

row,Structure (SMILES),viability
1,O=C(Cc1ccc(Cl)cc1)NNS(=O)(=O)c1ccc([N+](=O)[O-])cc1,106% (inactive)
2,O=C(N[C@H](CO)[C@H](O)c1ccc([N+](=O)[O-])cc1)C(Cl)Cl,103% (inactive)
3,COc1ccc2nc(-c3ccccc3)cc(OC)c2c1,86.2% (inactive)
4,Cc1ccc(-c2n[nH]c(=S)n2/N=C/c2cc3c(cc2[N+](=O)[O-])OCO3)cc1,80.4% (inactive)
5,Cc1nc2ccccc2c(=O)n1/N=C/c1ccc(N(C)C)cc1,99.1% (inactive)
6,CN(C)c1ccc(/C=N/c2cc(-c3ccccc3)nn2-c2ccccc2)cc1,81.5% (inactive)
7,CO[C@@]1(NC(=O)C2SC(=C(C(N)=O)C(=O)O)S2)C(=O)N2C(C(=O)O)=C(CSc3nnnn3C)CS[C@@H]21 (some centres not stated),87.5% (inactive)
8,CCCn1nnc(NC(=O)c2ccc(Br)o2)n1,86% (inactive)
9,FC(F)(F)c1cc(C(F)(F)F)c2ccc(Oc3ccccc3)nc2n1,101% (inactive)
10,Cc1ccc(NS(=O)(=O)c2ccccc2)c2c1CC(C)(C)O2,83.2% (inactive)
11,O=C1N=c2ccccc2=C1c1[nH]c(=S)[nH]c1O,105% (inactive)
12,Cc1ccc(Nc2nc(N)nc(CC#N)n2)cc1,87% (inactive)
13,C=CCn1c(SCC(=O)Nc2nnc(CC)s2)nnc1-c1cccnc1,95.3% (inactive)
14,O=C(c1cn(-c2ccccc2)nc1-c1cccnc1)N1CCCCC1,94.1% (inactive)
15,c1ccc(CSc2snnc2-c2ccccc2)cc1,83.8% [at 25 µM] (inactive)
16,O=C(COC(=O)c1cn(-c2ccccc2)nc1-c1ccccc1)c1cccc([N+](=O)[O-])c1,102% (inactive)
17,[O-]/[N+](=C\c1ccncc1)c1ccccc1,99.6% (inactive)
18,BrC(=C\c1ccccc1)/C=N/N1CCN(c2ccccn2)CC1,91% (inactive)
19,COC(=O)c1sc2ccccc2c1-n1cccc1C(=O)C(=O)Nc1ccc(Cl)cc1,85.5% (inactive)
20,O=C1CCCc2c1cc(C(=O)NCc1ccco1)c(=O)n2-c1ccc(Cl)cc1,99.9% (inactive)
21,CC(=O)c1cccc(NC(=O)NCc2ccco2)c1,83.1% (inactive)
22,CCCCN(C)C(=O)c1cn(C)c2ccc(S(=O)(=O)N(C)C)cc2c1=O,98.4% (inactive)

row,Structure (SMILES),viability
1,CO[C@H]1/C=C/O[C@@]2(C)Oc3c(C)c(O)c4c(O)c(c(C=NN5CCN(C)CC5)c(O)c4c3C2=O)NC(=O)/C(C)=C\C=C\[C@H](C)[C@H](O)[C@@H](C)[C@@H](O)[C@@H](C)[C@H](OC(C)=O)[C@@H]1C,84.4% (inactive)
2,O=Cc1cccn1Cc1ccccc1[N+](=O)[O-],111% (inactive)
3,COC(=O)C1C(=O)C=C(N2CCOCC2)CC1(C)C (configuration not stated),90.5% (inactive)
4,O=c1c2oc3ccccc3c2ncn1Cc1ccc(Cl)cc1,104% (inactive)
5,CSc1nnc(NC(=O)CCc2ccccc2)s1,83.4% (inactive)
6,CN1CCCC(OC(=O)CCCC(=O)OC2CCCN(C)C2)C1 (configuration not stated),96.3% (inactive)
7,O=C(Oc1ccc[nH]c1=O)c1cc([N+](=O)[O-])cc([N+](=O)[O-])c1,99.9% (inactive)
8,CC(C)Cc1nc2ccc(N)cc2[nH]1,95.7% (inactive)
9,Cc1ccc2nc(C(F)OC(F)(F)F)[nH]c2c1 (configuration not stated),83.4% (inactive)
10,O=C(O)CCC(=O)NCC1OCCc2ccccc21 (configuration not stated),93.2% (inactive)
11,CCn1cc(C(=O)O)c(=O)c2cc(OC)ccc21,81.6% (inactive)
12,O=C(CSc1nc2[nH]ncc2c(=O)[nH]1)N1CCCCC1,98.4% (inactive)
13,C#CCOc1ccc(Cl)cc1/C=N/O,92.4% (inactive)
14,CC1CCCCN1Cc1cnc(Cl)s1 (configuration not stated),93.5% (inactive)
15,CCN(CC)S(=O)(=O)c1cccc(C(=O)NC(Cc2c[nH]c3ccccc23)c2nnc3n2CCC3)c1 (configuration not stated),88.5% (inactive)
16,O=C(N/N=C/c1ccco1)c1cccc(S(=O)(=O)Nc2ccccc2Cl)c1,87.6% (inactive)
17,CC(=O)Oc1ccc(C(=O)[C@H]2[C@H]3C(=O)N(c4ccc5ccccc5c4)C(=O)[C@H]3[C@@H]3C=CC=NN32)cc1,90.4% (inactive)
18,O=C(CSc1nnc2c(Cl)cc(Cl)cn12)NC1CCS(=O)(=O)C1 (configuration not stated),102% (inactive)
19,O=C(CSc1nnc(-c2ccccc2)n1-c1ccc(Cl)cc1)NC1CCS(=O)(=O)C1 (configuration not stated),87.2% (inactive)
20,COc1cccc(-c2nnc(SCC(=O)Nc3ccc(OC)c(OC)c3)n2N)c1,114% (inactive)
21,COc1ccc(-c2ccc3c(N)c(C(=O)c4cccc(OC)c4)sc3n2)cc1,101% (inactive)
22,COc1ccc(NC(=O)CCNS(=O)(=O)c2ccc3c(c2)CCC(=O)N3)cc1,102% (inactive)

row,Structure (SMILES),viability
1,O=c1[nH]c2ccccc2n2c(=S)[nH]nc12,108% (inactive)
2,CCn1ncc(/C=C/C(=O)NCc2cn(C)nc2C)c1C,89% (inactive)
3,COc1ccc(OC)c(S(=O)(=O)N(C)CC(=O)N2CCc3ccccc3C2)c1,93.7% (inactive)
4,COc1ccc(C(=O)N2CCN(C(=O)c3ccco3)CC2)cc1OC,109% (inactive)
5,Nc1nc(CSc2nc3ccccc3[nH]2)nc(N2CCOCC2)n1,83.1% (inactive)
6,O=C(NC1CCCC1)c1ccc(Cl)s1,93.1% (inactive)
7,Cc1cc(-c2csc(NC(=O)c3ccccc3C(F)(F)F)n2)c(C)n1Cc1ccccc1,86.9% (inactive)
8,O=C(OCc1nnc(-c2ccccc2)o1)c1ccc(S(=O)(=O)NCc2ccco2)cc1,88.5% (inactive)
9,COC(=O)c1cccc(NC(=O)CCCOc2ccccc2)c1,97.7% (inactive)
10,O=C(Cn1nc(Cc2cccnc2)c2ccccc2c1=O)NCc1ccc2c(c1)OCO2,89.3% (inactive)
11,COC(=O)c1ccccc1NC(=O)NCc1ccc2c(c1)OCO2,90% (inactive)
12,CC(C)(C)c1ccc(C2CC2C(=O)N/N=C\c2cc3ccccc3nc2Cl)cc1 (configuration not stated),95% (inactive)
13,CCn1c(SCC(=O)N2CCCCC2)nc(O)cc1=O,95.8% (inactive)
14,O=C(NCc1cccnc1)c1cc2ccccc2oc1=O,91.9% (inactive)
15,CCCc1cc(C(=O)Cc2ccc(C(=O)OCC)o2)c(O)cc1O,84.2% (inactive)
16,CCOC(=O)N1CCN(c2nc(C)c3c(n2)CCCC3=O)CC1,93% (inactive)
17,CCCCn1c(-c2ccccc2)nc2c(=O)n(C)c(=O)[nH]c21,93.3% (inactive)
18,CCN(CC)CCNC(=O)c1cn(CC)c2cc(N3CCN(C(=O)c4ccco4)CC3)c(F)cc2c1=O,99.3% (inactive)
19,O=C1C2CCCN2c2ccc(S(=O)(=O)N3CCOCC3)cc2N1Cc1ccccc1F (configuration not stated),87.7% (inactive)
20,Cc1ccc(Oc2ccc3c(c2)C(=O)N(c2ccc(S(=O)(=O)Nc4nccs4)cc2)C3=O)cc1,92.7% (inactive)
21,CCCS(=O)(=O)N1CCCC(C(=O)N2CCN(c3ccccn3)CC2)C1 (configuration not stated),95.6% (inactive)
22,N=c1scc(-c2ccccc2)n1/N=C/c1ccco1,89.4% (inactive)

row,Structure (SMILES),viability
1,CCCCn1c(O)c(C(CC)=Nc2ccc3c(c2)CCC3)c(=O)[nH]c1=O,88.6% (inactive)
2,Cc1cccc(-n2c(N)cc(=O)[nH]c2=S)c1,94.4% (inactive)
3,O=C(O)C1CC=CCC1C(=O)NC12CC3CC(CC(C3)C1)C2 (configuration not stated),99.5% (inactive)
4,COC(=O)c1cc(C#N)c(Oc2ccccc2OC)nc1C,90.4% (inactive)
5,CN(CCO)Cc1csc2ccc(Br)cc12,95.3% (inactive)
6,CCn1c(CNC(=O)c2cccc(C)c2)nc2ccccc21,98.8% [at 25 µM] (inactive)
7,Cc1ccc(C)n1-c1cc([N+](=O)[O-])ccc1-n1ccnc1,91.1% (inactive)
8,Nc1c(-c2ccccc2)cnn1-c1cccc([N+](=O)[O-])c1,98.2% [at 25 µM] (inactive)
9,CC(C)(C)C1CCc2c(sc(NC(=O)c3cccs3)c2C(=O)N2CCCCC2)C1 (configuration not stated),80.1% (inactive)
10,NC(=O)c1c(NC(=O)CN2C(=O)CCC2=O)sc2c1CCCCC2,101% (inactive)
11,CCOC(=O)c1c(NC(=O)Nc2ccc(C)cc2)sc2c1CCN(C)C2,82.3% (inactive)
12,C=CCN=C(NC#N)SCc1ccccc1Cl,80.6% (inactive)
13,O=c1cc(-c2ccc([N+](=O)[O-])cc2)nc2cc(-c3ccc(Cl)cc3)[nH]n12,92.6% (inactive)
14,COc1ccc(CN2CCOCC2)cc1Br,105% (inactive)
15,COC(=O)c1ccc2c(=O)n(CCN3CCOCC3)c(SCC(=O)C(C)(C)C)nc2c1,90.6% (inactive)
16,N#Cc1ccc(COC(=O)c2ccc3c(=O)[nH]c(CN4CCOCC4)nc3c2)cc1,83.8% (inactive)
17,Cc1ccc(C(=O)Oc2cccc(NC(=O)c3cccs3)c2)cc1S(=O)(=O)N1CCOCC1,81.4% (inactive)
18,CC(C)Cc1oc(C(=O)O)cc1CN1CCOCC1,86.2% (inactive)
19,CCOC(=O)c1c(C)[nH]c(C)c1C(=O)COC(=O)/C=C/c1cccc(F)c1,84.6% (inactive)
